This note sets out measurements from PubChem BioAssay (NCATS).

A short description of experiment [1]: HPAF-II 24hr Apoptosis Induction qHTS against the NCATS CANVASS Library (AID 1347356). In outline: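 500 HPAF-II cells/well; compounds in 11-pnt qHTS; 24 h, 37 C/5% CO2; Caspase-Glo 3/7 added, 15 min RT dark; luminescence read. Doxorubicin control.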
A general note: Quantitative high-throughput screening tests each substance at several concentrations.

A short description of experiment [2]: HEK293 18hr Apoptosis Induction qHTS against the NCATS CANVASS Library (AID 1347357). The method, boiled down:
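Caspase-Glo 3/7 luminescence (15 min, room temperature) measured apoptosis after an 18-hour, 37 degrees C exposure of HEK293 cells (500 cells/well) to compounds in 11 points.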

Experiment [3] is described as follows: HEK293 24hr Apoptosis Induction qHTS against the NCATS CANVASS Library (AID 1347359). In outline:
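HEK293 cells (500/well, DMEM + 10% FBS) were exposed to compounds in an 11-point series for 24 hours at 37 degrees C, then caspase-3/7 activity was read by Caspase-Glo DEVD luciferase luminescence after 15 min.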

Experiment [4] can be described thus: HPAF-II 18hr Apoptosis Induction qHTS against the NCATS CANVASS Library (AID 1347360). In outline: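 Caspase-3/7 activation was measured with luminescent Caspase-Glo 3/7 reagent (15 min, RT) in HPAF-II cancer cells (500 cells/well). Before detection, cells had been treated for 18 h at 37 C with compounds (11 points).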
Experiment [5] has as its system NAD(P)H diaphorase (Clostridium kluyveri). The experiment can be described thus: Diaphorse counterscreen qHTS: Assay Interference Panel against the NCATS CANVASS Library (AID 1347362). In outline: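 Clostridium kluyveri diaphorase in PBS with 0.01% Tween-20 was preincubated 15 min at room temperature in the dark with compounds (11-point series). Resorufin fluorescence (ex 525/20, em 598/25) was read 5 min after adding resazurin/NADH.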
In general terms: The purpose of a counterscreen is to sort out artefacts and off-target activity.

Experiment [6] concerns the target Luciferin 4-monooxygenase (Photinus pyralis) (UniProt P08659). The experiment can be described thus: Firefly luciferase counterscreen qHTS: Assay Interference Panel against the NCATS CANVASS Library (AID 1347363). Note: series mostly up to about 57 µM. In outline: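 Purified P. pyralis luciferase was added to compounds (11-point series) preincubated 15 min at room temperature with substrate containing 0.013 mM D-luciferin and 0.013 mM ATP; luminescence was read after 5 min.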

Experiment [7] is described as follows: KB-3-1 Cancer Cell Toxicity qHTS against the NCATS CANVASS Library (AID 1347366). Note: nearly all actives have a fitted effect of over 75% in size. The method, boiled down:
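CellTiter-Glo luminescence measured viability after 72 h at 37C. KB-3-1 cells were seeded at 500 per well in DMEM/10% FBS.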

A short description of experiment [8]: qHTS for ATAD5 Agonist screened against the NCATS CANVASS Library (AID 1347367).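 Note: luciferase reporter driven by ATAD5 which rises upon DNA damage.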 The method, boiled down: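 Genotoxicity via ATAD5-luciferase luminescence after 16 h compound exposure (11-point series) at 37C in HEK293T-ATAD5 cells. CellTiter-Fluor viability read precedes the luminescence read; MMS serves as positive control.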
A short description of experiment [9]: G06 Cancer Cell Toxicity qHTS against the NCATS CANVASS Library (AID 1347368). Note: nearly all actives have a fitted effect of over 60% in size. Note: potency is the fitted concentration of half-maximal effect. In outline:
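ATP luminescence (CellTiterGlo) readout of cytotoxicity. Canine G06 glioma cells, 500/well, 72 hr incubation at 37C with compounds; bortezomib titration served as control.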

Experiment [10] can be described thus: MCF7 Cancer Cell Toxicity qHTS against the NCATS CANVASS Library (AID 1347369). The method, boiled down: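 Cytotoxicity was measured as CellTiterGlo luminescence (ATP) after 72 h at 37 °C. The cells were MCF7 at 500 per well, with an 11-point compound concentration series.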
Experiment [11] can be described thus: J3T Cancer Cell Toxicity qHTS against the NCATS CANVASS Library (AID 1347371). Note: potency is the fitted concentration of half-maximal effect. In outline:
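Dog glioma J3T, 500 cells/well; cpd 11-pt qHTS; 72 hr, 37C/5% CO2; CellTiterGlo ATP luminescence readout.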

Experiment [12] has as its target Nuclear receptor subfamily 1 group I member 3 (Homo sapiens) (UniProt Q14994). In words: qHTS for Constitutive Androstane Receptor (CAR) Antagonist screened against the NCATS CANVASS Library (AID 1347372).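 Note: cells stimulated with 50 nM CITCO agonist so inhibition reflects antagonism; series mostly up to about 46 µM.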 In outline:
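Cells were seeded and left 4hr to attach, then received compound at 11 concentrations and 50 nM CITCO. Following 24hr incubation, fluorescence viability and luciferase luminescence were read sequentially.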

Experiment [13] shares this target. In words: qHTS for Constitutive Androstane Receptor (CAR) Agonist screened against the NCATS CANVASS Library (AID 1347373).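 Note: every well also contained 1.5 µM PK11195 alongside the test compound.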 The method, boiled down: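 Luciferase read-out (ONE-Glo, 30 min RT) of CYP2B6-2.2kb promoter activity in double-stable HepG2-hCAR cells after 24hr compound exposure with 1.5uM PK11195 present; viability measured first by CellTiter-Fluor.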

A short description of experiment [14]: 10-beta competent E. coli microbial cell viability qHTS against the NCATS CANVASS Library (AID 1347376). Note: series mostly up to about 46 µM. In outline: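 Luminescence from BacTiter-Glo ATP detection served as the viability read-out; bacteria (0.2 OD) had been incubated overnight at 37C with pin-transferred compounds at 11 concentrations.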
Experiment [15] is described as follows: qHTS for H2AX Agonists against the NCATS CANVASS Library (AID 1347378). The method, boiled down: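 Phospho-H2AX (S139) in CHO-K1 lysates measured by HTRF, reported as 665/615 nm emission ratio after 24 hr antibody incubation at room temperature. Cells were first treated with a compound series for 3 hr at 37C (0.76% DMSO final).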
Experiment [16] can be described thus: qHTS for Inflammasome Signaling Inhibitors: IL-1-beta AlphaLISA screen against the NCATS CANVASS Library (AID 1347379).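 Note: human THP-1 cells primed with LPS then triggered with ATP.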 In outline:
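THP-1, 1 hr compound pre-incubation, then LPS 250 ng/mL + ATP 1.25 mM (final); 16 hr total with compound; IL-1B AlphaLISA, ex 680/em 615 nm; 11-point qHTS, up to 57.5 uM final.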

Experiment [17] is described as follows: Inflammasome Signaling qHTS Counterscreen: IL-1-beta AlphaLISA counterscreen against the NCATS CANVASS Library (AID 1347381).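 Note: cell-free check with purified IL-1β in medium and no THP-1 cells; series mostly up to about 57 µM.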 In outline: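 Here, no cellular stimulation occurs; compounds in an 11-point series meet 4 pg purified IL-1-beta directly. Bead-based AlphaLISA detection follows (1 h acceptor/antibody, then 30 min donor, dark, room temperature), with excitation at 680 nm.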

Experiment [18] in a line: Cytotoxicity qHTS for assessment of Hepg2 cells membrane integrity screened against the NCATS CANVASS Library (AID 1347387). The method, boiled down:
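LDH release read by fluorescence (560 nm ex/590 nm em) after CytoTox-ONE addition and 10 min RT; signal tracks lysed cells. HepG2, 2000 cells/well, plated overnight; compound 5 hr, 37C, 5% CO2, final 0.59 nM - 46 uM, 11 points.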

Experiment [19] in a line: qHTS for ATAD5 Antagonist screened against the NCATS CANVASS Library (AID 1347370).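 Note: HEK293T cells carrying an ATAD5 luciferase reporter co-treated with 10 µM 5-fluorouridine; series mostly up to about 46 µM; nearly all actives have a fitted effect of over 65% in size.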 In outline: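 HEK293T-ATAD5 luc reporter, 2000 cells/well; 5hr attach; cpd + 10 uM 5-FUrd; 16hr 37C, 5% CO2. Readouts: CellTiter-Fluor fluorescence (1hr), then Amplite luciferase luminescence (30min RT).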
Experiment [20] is described as follows: Viability qHTS for inhibitors of the SERCaMP assay screened against the NCATS CANVASS Library (AID 1347400). Note: nearly all actives have a fitted effect of over 70% in size. Note: potency is the fitted concentration of half-maximal effect. The method, boiled down:
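CellTiter-Glo luminescence readout after 48 h compound exposure (11-pnt qHTS series) of SH-SY5Y-GLuc SERCaMP MJH297 cells seeded at 1000 cells/well; bortezomib positive control.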

Results filed as inconclusive are left out. Calls of active or inactive are those of the source. Calls come from the whole dose curve; as a rule, active = well fitted curve in the direction sought with a large enough effect; inconclusive = small, poorly fitted or top-dose-only effect, or another doubt; inactive = no such curve, though single readings can be large; an effect the other way counts as inactive or inconclusive.

Sequence of Nuclear receptor subfamily 1 group I member 3 (Homo sapiens) (Q14994 whole entry, looked up): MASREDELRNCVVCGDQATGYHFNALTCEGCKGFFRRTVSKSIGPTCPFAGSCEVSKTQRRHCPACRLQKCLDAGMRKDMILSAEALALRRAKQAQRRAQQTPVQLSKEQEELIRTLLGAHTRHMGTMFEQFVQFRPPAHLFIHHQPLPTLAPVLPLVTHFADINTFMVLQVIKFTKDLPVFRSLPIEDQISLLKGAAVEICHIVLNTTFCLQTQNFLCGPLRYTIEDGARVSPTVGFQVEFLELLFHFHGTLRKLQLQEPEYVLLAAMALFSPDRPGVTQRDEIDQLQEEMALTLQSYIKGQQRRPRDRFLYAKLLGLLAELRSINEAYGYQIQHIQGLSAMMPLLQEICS
Sequence of Luciferin 4-monooxygenase (Photinus pyralis) (P08659 whole entry, looked up): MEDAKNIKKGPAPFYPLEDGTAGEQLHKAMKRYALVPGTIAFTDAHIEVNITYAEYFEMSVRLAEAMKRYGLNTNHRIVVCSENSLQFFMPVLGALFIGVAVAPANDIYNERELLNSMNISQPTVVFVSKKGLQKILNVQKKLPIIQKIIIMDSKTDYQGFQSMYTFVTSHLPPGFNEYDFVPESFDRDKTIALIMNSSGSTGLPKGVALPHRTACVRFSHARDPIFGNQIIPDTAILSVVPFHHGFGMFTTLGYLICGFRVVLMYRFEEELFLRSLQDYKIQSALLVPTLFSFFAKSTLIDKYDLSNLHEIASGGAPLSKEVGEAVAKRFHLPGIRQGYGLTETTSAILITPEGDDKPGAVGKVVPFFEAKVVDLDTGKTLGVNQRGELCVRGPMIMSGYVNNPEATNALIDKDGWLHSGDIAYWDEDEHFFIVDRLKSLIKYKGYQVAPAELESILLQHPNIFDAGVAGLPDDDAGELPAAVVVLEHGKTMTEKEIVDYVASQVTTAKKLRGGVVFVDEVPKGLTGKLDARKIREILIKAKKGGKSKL

For `COc1ccc(-c2oc3cc(OC)cc(OC)c3c(=O)c2O)cc1`, the outcome in [1], in [14], in experiment [17] and in experiment [18] was inactive. The Potency result in [2], in experiment [3], in experiment [4], in [5], in experiment [6] and in experiment [7] was “inactive” throughout. The Potency result in [8], in experiment [10], in [11], in [12], in experiment [13] and in experiment [15] was “inactive” in each case. Also, the Potency entry in experiment [16] was “inactive”. Besides, the Potency in [9] was 9.35 µM (active).
`CCC(C)=C1OC(=O)[C@H](C)[C@H](O)[C@H](Cc2cccnc2)NC(=O)C(NC(=O)c2ncccc2O)C(C)OC1=O` (some centres undefined): the call in [1], in experiment [14], in [17] and in [18] was inactive. Further, the Potency result in experiment [2], in experiment [3], in [4], in experiment [6], in [7] and in experiment [8] was “inactive” each time. Moreover, the Potency entry in experiment [9], in experiment [10], in [19], in [11], in experiment [12] and in experiment [13] was “inactive” each time. Further, the Potency entry in [15], in experiment [16] and in [20] was “inactive” throughout.
Take `C=CC(C)(C)C(=O)[C@@H](C)[C@@H]1CC[C@@](C)(C=C)O1`: the molecule was classed as inactive in experiment [1], in experiment [14], in [17] and in experiment [18]. For the same molecule, the Potency entry in experiment [2], in [3], in experiment [4], in experiment [5], in experiment [6] and in experiment [7] was “inactive” in each case. Besides, the Potency entry in [8], in experiment [9], in [10], in experiment [19], in [11] and in experiment [12] was “inactive” each time. Further, the Potency entry in experiment [13], in experiment [15], in experiment [16] and in [20] was “inactive” each time.
Consider `C=C1C[C@]23C=CC(=O)[C@@](C)(CCCC(C)C(=O)N[C@@H](CO)C(=O)O)[C@@H]2C[C@@H]1CC3` (some centres undefined), for which the outcome in experiment [1], in experiment [14], in [17] and in experiment [18] was inactive. Also, the Potency result in experiment [2], in [3], in [4], in experiment [5], in experiment [6] and in [7] was “inactive” in each case. Moreover, the Potency entry in experiment [8], in experiment [9], in experiment [10], in experiment [19], in experiment [11] and in [12] was “inactive” each time. Besides, the Potency entry in experiment [13], in experiment [15], in [16] and in experiment [20] was “inactive” in each case.
In the case of `C[C@@]12CCC[C@@](C)(C(=O)OP(=O)(O)OC[C@H]3O[C@@H](n4cnc5c(N)ncnc54)[C@H](O)[C@@H]3O)[C@H]1C[C@@H](O)[C@@]13C[C@@H](CC[C@@H]21)[C@](C)(O)C3`, the molecule was called inactive in experiment [1], in experiment [14], in experiment [17] and in experiment [18]. The Potency entry in experiment [2], in experiment [3], in experiment [4], in experiment [5], in experiment [6] and in [7] was “inactive” each time. The Potency entry in [8], in experiment [10], in experiment [19], in experiment [12], in experiment [13] and in experiment [16] was “inactive” each time. The Potency entry in experiment [20] is “inactive”. The Potency was 14.8 µM (active) in experiment [9] and 16.6 µM (active) in experiment [11].
For `CC[C@@H]1C[C@@]2(CC)OC(=O)[C@@]3(CC)[C@H](CC)[C@@H]1[C@@H]23`, the outcome in experiment [1], in [14], in experiment [17] and in [18] was inactive. The Potency entry in experiment [2], in experiment [3], in [4], in [5], in experiment [6] and in experiment [7] was “inactive” in each case. For the same molecule, the Potency entry in experiment [8], in experiment [9], in experiment [19], in experiment [11], in experiment [13] and in experiment [15] was “inactive” each time. Also, in experiment [16], the Potency result is “inactive”. Besides, the Potency in experiment [20] was 6.04 µM (active).
